Test results: PubChem BioAssay (EPA / NIEHS)
Results filed as inconclusive are left out. Activity calls are given as the source filed them. The calls were made as follows, unless noted: active = hit-call score of the fitted dose curve at least 0.9, where 1 is the maximum; inactive = score below 0.9.

Assays:
[1] = ATG_CRE_CIS: Attagene CIS-FACTORIAL HepG2 Assay for human cAMP Responsive Element (CRE) binding protein 3 (AID 2282926); details: HepG2 CRE cis-reporter, Attagene multiplexed mRNA; actives raise or lower the signal
In short: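 HepG2 cells transiently transfected with a multiplexed reporter library (CRE-driven unit among them) were dosed for 24 h. Reporter mRNA was quantified by RT-PCR, fluorescent labelling, HpaI digestion and capillary electrophoresis, with bidirectional fitting against DMSO baseline.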

[2] = target: CCAAT/enhancer-binding protein beta (Homo sapiens) (UniProt P17676); assay: ATG_C_EBP_CIS: Attagene CIS-FACTORIAL HepG2 Assay for human CCAAT/Enhancer Binding Protein (C/EBP) beta (AID 2282927); details: HepG2 Attagene cis-factorial transcription factor reporter; actives raise or lower the signal
Sequence of CCAAT/enhancer-binding protein beta (Homo sapiens) (P17676 whole entry, looked up): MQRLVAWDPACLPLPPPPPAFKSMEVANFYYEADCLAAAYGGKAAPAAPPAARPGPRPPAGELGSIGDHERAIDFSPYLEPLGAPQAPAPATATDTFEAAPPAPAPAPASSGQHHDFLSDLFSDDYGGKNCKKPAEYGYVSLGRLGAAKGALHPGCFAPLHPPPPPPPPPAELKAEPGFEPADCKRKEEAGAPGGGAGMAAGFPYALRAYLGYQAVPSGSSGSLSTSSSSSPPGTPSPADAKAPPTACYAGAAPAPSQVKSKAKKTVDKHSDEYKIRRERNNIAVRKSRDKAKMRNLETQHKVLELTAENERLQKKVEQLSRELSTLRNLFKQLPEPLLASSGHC
In short: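 HepG2, transient MRTU transfection, 24 h treatment. RT-PCR plus CE fluorescence; DMSO negative control, bidirectional fit.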

[3] = ATG_CMV_CIS: Attagene CIS-FACTORIAL HepG2 Assay for human CMV (Internal Marker) (AID 2282928); details: HepG2 CMV promoter reporter, transcription factor profiling; actives raise or lower the signal;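 also: endpoint acts as a background internal control marker rather than a target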
In short: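 After transient transfection of HepG2 with reporter transcription units driven by cis-regulatory promoters, cells receive test chemical for 24 h. Labeled reporter amplicons, digested with HpaI, are sized and quantified by capillary electrophoresis against DMSO.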

[4] = ATG_DR4_LXR_CIS: Attagene CIS-FACTORIAL HepG2 Assay for human Liver X Receptor (LXR), DR4 submotif (AID 2282929); details: HepG2 Attagene DR4 cis-reporter, mRNA transcription; actives raise or lower the signal
In short: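 Fluorescence intensity of labelled reporter cDNA fragments, separated by capillary electrophoresis, gives the signal. HepG2 cells bearing cis-regulated reporter constructs were treated 24 h; activity fitted bidirectionally relative to DMSO negative control.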

[5] = ATG_AP_2_CIS: Attagene CIS-FACTORIAL HepG2 Assay for human Activator Protein 2 (AP-2) (AID 2282932); details: HepG2 AP-2 cis-reporter, Attagene transcription factor profiling; actives raise or lower the signal
In short: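 Multiplexed mRNA reporter assay in HepG2: cis-regulated units report endogenous factor activity after 24 h treatment. Fluorescence from capillary electrophoresis of RT-PCR products gives the signal, with DMSO as baseline.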

[6] = ATG_E_Box_CIS: Attagene CIS-FACTORIAL HepG2 Assay for human Enhancer Box (E-box) (AID 2282936); details: HepG2 E-box cis-reporter transcription, actives raise or lower the signal
In short: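 First, HepG2 cells receive multiple cis-regulated reporter constructs by transient transfection. Next, chemicals are applied for 24 h. Finally, reporter mRNA is quantified via RT-PCR and capillary electrophoresis, with DMSO as baseline.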

[7] = ATG_EGR_CIS: Attagene CIS-FACTORIAL HepG2 Assay for human Early Growth Response 1 (EGR1) (AID 2282938); details: HepG2 Attagene CIS-FACTORIAL EGR reporter mRNA; actives raise or lower the signal
In short: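 Activity is taken as induction or loss of reporter mRNA versus DMSO, fitted bidirectionally. Transcripts from cis-regulated reporter units in transiently transfected HepG2 were measured after 24 h by RT-PCR with capillary electrophoresis.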

[8] = ATG_M_19_CIS: Attagene CIS-FACTORIAL HepG2 Assay for M19 Transcription Factor (Internal Marker) (AID 2282939); details: HepG2 Attagene CIS-FACTORIAL M19 internal marker reporter; actives raise or lower the signal
In short: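 Following a 24 h exposure, RNA from transfected HepG2 cells was reverse-transcribed, PCR-amplified with reporter-specific primers, end-labelled with 6-FAM and HpaI-digested before capillary separation. Values represent gain or loss versus DMSO.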

[9] = ATG_Ets_CIS: Attagene CIS-FACTORIAL HepG2 Assay for human Erythroblast Transformation Specific (ETS) (AID 2282941); details: HepG2 ETS cis-reporter transcription, actives raise or lower the signal
In short: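 Human HepG2 hepatoma cells were transiently transfected with promoter-driven reporter constructs and treated for 24 hours. Reporter transcripts were quantified by RT-PCR with fluorescent primer extension; bidirectional curve fitting used DMSO as reference.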

[10] = target: Hepatocyte nuclear factor 3-beta (Homo sapiens) (UniProt Q9Y261); assay: ATG_FoxA2_CIS: Attagene CIS-FACTORIAL HepG2 Assay for human Forkhead box A2 (FOXA2) (AID 2282942); details: HepG2 cis-reporter transcription factor activity, 24 h; actives raise or lower the signal
Sequence of Hepatocyte nuclear factor 3-beta (Homo sapiens) (Q9Y261 whole entry, looked up): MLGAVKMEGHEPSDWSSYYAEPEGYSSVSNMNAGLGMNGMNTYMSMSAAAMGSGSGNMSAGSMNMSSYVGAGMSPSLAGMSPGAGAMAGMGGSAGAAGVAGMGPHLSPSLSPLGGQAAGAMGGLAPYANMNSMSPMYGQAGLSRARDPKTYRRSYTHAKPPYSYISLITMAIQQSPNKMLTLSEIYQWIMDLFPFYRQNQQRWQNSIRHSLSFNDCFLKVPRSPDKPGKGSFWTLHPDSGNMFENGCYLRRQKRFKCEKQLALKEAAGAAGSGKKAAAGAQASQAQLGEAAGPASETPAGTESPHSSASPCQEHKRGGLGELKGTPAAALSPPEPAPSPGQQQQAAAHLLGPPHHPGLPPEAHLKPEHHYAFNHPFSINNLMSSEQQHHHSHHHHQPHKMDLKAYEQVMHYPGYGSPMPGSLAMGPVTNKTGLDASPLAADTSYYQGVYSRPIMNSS
In short: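 Reporter transcript induction is measured by fluorescence after capillary electrophoresis of RT-PCR products from HepG2 cells exposed 24 h. Cis-regulated reporter units report endogenous factor activity; curves fitted both directions against DMSO.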

[11] = ATG_FoxO_CIS: Attagene CIS-FACTORIAL HepG2 Assay for human Forkhead box O (FoxO) (AID 2282943); details: HepG2 Attagene cis-reporter, FoxO element, mRNA; actives raise or lower the signal
In short: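 Transfected HepG2 reporter cells exposed to test chemical for 24 h; reporter RNA measured by reverse transcription, PCR and fluorescent capillary electrophoresis; curves fitted for increases and decreases against DMSO.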

[12] = ATG_GATA_CIS: Attagene CIS-FACTORIAL HepG2 Assay for human GATA Binding Protein (AID 2282944); details: HepG2 GATA cis-element reporter, Attagene multiplex mRNA; actives raise or lower the signal
In short: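 DMSO serves as negative control and baseline for bidirectional fitting of reporter mRNA changes. HepG2 cells bearing transiently transfected cis-promoter reporters were exposed 24 h; transcripts detected via RT-PCR and capillary electrophoresis.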

[13] = ATG_M_32_CIS: Attagene CIS-FACTORIAL HepG2 Assay for M32 Transcription Factor (Internal Marker) (AID 2282949); details: HepG2 Attagene cis-factorial M32 reporter, mRNA; actives raise or lower the signal;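 also: background control marker of the multiplexed CIS panel rather than a real target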
In short: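 Internal background marker read-out: RT-PCR/capillary electrophoresis fluorescence of reporter transcripts from transiently transfected HepG2 cells after 24 h chemical exposure. Activity fitted bidirectionally relative to DMSO negative control.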

[14] = ATG_M_06_CIS: Attagene CIS-FACTORIAL HepG2 Assay for M06 Transcription Factor (Internal Marker) (AID 2282950); details: HepG2 Attagene CIS-FACTORIAL M06 internal marker reporter; actives raise or lower the signal
In short: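 Fluorescence-labelled RT-PCR products from cis-promoter reporter units, cut with HpaI and resolved by capillary electrophoresis, give the signal. Cells are human HepG2, dosed for 24 h. Serves as background control, fitted relative to DMSO.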

[15] = ATG_PXRE_CIS: Attagene CIS-FACTORIAL HepG2 Assay for human Pregnane X Receptor Element (PXRE) (AID 2282957); details: HepG2 Attagene CIS-FACTORIAL PXRE reporter, mRNA; actives raise or lower the signal
In short: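 HepG2 cells transiently transfected with cis-regulated multiple reporter transcription units; endogenous factor activity measured as reporter mRNA 24 h after dosing. RT-PCR, fluorescent primer extension, HpaI digestion, capillary electrophoresis; bidirectional fit versus DMSO baseline.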

[16] = ATG_Sox_CIS: Attagene CIS-FACTORIAL HepG2 Assay for human SRY-box transcription factor (SOX) (AID 2282960); details: HepG2 Attagene cis-factorial SOX reporter, mRNA; actives raise or lower the signal
In short: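 Measures mRNA induction of a SOX1-associated reporter in HepG2 after 24 h dosing. Fluorescently labelled RT-PCR fragments are separated by capillary electrophoresis, and gain or loss relative to DMSO control is fitted.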

[17] = target: Transcription factor Sp1 (Homo sapiens) (UniProt P08047); assay: ATG_Sp1_CIS: Attagene CIS-FACTORIAL HepG2 Assay for human Specificity Protein 1 (Sp1) (AID 2282961); details: HepG2 Sp1 cis-reporter transcription, actives raise or lower the signal
Sequence of Transcription factor Sp1 (Homo sapiens) (P08047 whole entry, looked up): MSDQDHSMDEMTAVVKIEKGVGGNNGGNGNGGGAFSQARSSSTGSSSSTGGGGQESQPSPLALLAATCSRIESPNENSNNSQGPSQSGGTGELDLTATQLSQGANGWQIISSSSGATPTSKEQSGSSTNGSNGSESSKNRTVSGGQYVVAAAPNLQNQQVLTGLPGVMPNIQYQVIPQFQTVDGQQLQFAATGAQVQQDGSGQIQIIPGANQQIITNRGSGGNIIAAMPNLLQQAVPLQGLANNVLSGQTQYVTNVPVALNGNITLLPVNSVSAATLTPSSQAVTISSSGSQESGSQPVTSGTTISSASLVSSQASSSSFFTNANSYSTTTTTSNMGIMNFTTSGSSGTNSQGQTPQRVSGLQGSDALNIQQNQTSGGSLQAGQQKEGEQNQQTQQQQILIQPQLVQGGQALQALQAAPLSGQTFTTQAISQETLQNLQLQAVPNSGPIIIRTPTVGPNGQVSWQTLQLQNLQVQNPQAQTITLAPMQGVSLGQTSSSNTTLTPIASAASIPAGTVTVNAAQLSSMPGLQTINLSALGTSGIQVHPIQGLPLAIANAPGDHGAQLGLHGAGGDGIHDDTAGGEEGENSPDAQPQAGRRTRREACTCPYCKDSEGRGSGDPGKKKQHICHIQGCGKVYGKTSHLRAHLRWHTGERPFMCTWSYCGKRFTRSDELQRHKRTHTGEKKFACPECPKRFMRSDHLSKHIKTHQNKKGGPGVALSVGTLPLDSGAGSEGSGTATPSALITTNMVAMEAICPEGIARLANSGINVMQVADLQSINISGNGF
In short: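 Cells: HepG2, transiently transfected with cis-regulated multiplexed reporters. Exposure: 24 h. Detection: reporter transcripts amplified, fluorescently labeled, restriction-digested and sized by capillary electrophoresis. Analysis: bidirectional fit relative to DMSO.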

[18] = ATG_SREBP_CIS: Attagene CIS-FACTORIAL HepG2 Assay for human Sterol Regulatory Element Binding (SREBP) (AID 2282962); details: HepG2 Attagene cis-factorial SREBP reporter, mRNA; actives raise or lower the signal
In short: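 mRNA induction of transfected cis-promoter reporters in HepG2 cells, 24 h post-dose. Detection: RT-PCR with 6-FAM-labelled products, HpaI digest, capillary electrophoresis. DMSO served as negative control and baseline.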

[19] = target: Signal transducer and activator of transcription 3 (Homo sapiens) (UniProt P40763); assay: ATG_STAT3_CIS: Attagene CIS-FACTORIAL HepG2 Assay for human Signal Transducer and Activator of Transcription 3 (STAT3) (AID 2282963); details: HepG2, Attagene cis-factorial STAT3 reporter transcription; actives raise or lower the signal
Sequence of Signal transducer and activator of transcription 3 (Homo sapiens) (P40763 whole entry, looked up): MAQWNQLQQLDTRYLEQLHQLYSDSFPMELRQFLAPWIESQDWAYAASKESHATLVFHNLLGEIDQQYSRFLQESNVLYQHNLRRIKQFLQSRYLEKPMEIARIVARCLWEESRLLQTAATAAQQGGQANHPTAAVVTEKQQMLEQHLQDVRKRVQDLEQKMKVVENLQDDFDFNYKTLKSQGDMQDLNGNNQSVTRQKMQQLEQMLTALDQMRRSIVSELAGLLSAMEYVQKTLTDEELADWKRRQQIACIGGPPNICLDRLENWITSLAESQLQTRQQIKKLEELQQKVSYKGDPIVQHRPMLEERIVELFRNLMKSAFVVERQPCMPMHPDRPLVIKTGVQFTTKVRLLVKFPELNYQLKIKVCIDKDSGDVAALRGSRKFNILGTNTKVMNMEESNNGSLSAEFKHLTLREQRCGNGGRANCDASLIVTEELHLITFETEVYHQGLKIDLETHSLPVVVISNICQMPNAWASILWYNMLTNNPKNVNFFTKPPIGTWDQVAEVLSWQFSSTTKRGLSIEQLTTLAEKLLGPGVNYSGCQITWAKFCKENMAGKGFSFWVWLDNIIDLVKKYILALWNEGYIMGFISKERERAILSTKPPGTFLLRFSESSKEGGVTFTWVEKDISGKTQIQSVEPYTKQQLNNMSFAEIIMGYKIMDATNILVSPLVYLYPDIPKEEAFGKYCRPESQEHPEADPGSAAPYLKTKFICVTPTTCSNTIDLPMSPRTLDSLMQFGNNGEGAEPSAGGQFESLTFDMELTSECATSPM
In short: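 Values derive from bidirectional fits relative to DMSO of reporter mRNA levels, measured by RT-PCR with capillary electrophoresis, in HepG2 cells carrying transiently transfected cis-regulated reporter units and exposed 24 h.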

[20] = target: Androgen receptor (Homo sapiens) (UniProt P10275); assay: ATG_AR_TRANS: Attagene TRANS-FACTORIAL HepG2 Assay for human Androgen Receptor (AR) (AID 2282973; active = hit-call score of the fitted dose curve at least 0.9, where 1 is the maximum); details: HepG2 Attagene TRANS-FACTORIAL AR reporter transcription
Sequence of Androgen receptor (Homo sapiens) (P10275 whole entry, looked up, the tested form may be a part): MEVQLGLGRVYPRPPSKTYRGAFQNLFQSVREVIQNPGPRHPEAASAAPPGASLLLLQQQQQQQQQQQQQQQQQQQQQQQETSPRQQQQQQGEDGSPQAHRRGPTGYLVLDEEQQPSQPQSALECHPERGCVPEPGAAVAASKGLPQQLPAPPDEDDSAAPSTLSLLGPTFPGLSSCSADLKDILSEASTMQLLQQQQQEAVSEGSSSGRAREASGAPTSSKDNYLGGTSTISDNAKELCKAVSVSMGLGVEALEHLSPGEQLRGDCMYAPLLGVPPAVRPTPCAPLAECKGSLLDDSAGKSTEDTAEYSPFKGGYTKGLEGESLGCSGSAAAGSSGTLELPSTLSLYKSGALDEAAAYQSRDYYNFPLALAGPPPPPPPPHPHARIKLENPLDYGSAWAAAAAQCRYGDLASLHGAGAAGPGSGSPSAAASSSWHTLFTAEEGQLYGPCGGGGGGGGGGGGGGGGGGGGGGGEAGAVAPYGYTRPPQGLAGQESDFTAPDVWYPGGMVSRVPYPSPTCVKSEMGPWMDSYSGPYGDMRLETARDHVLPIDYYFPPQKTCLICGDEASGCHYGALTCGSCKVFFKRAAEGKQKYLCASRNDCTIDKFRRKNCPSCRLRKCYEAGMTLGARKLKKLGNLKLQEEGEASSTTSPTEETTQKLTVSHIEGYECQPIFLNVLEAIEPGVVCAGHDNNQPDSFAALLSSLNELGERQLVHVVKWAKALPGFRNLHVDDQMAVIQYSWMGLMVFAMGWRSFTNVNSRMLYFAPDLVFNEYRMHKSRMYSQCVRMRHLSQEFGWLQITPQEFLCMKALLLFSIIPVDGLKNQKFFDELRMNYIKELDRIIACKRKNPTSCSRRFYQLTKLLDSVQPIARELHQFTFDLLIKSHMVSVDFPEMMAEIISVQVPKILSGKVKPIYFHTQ
In short: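 HepG2 cells transiently transfected with multiplexed GAL4-UAS reporter units and chimeric NR-Gal4 fusion; 24 h compound exposure. Reporter mRNA measured by RT-PCR, 6-FAM labelling, HpaI digestion and capillary electrophoresis; gain-of-signal fitted relative to DMSO baseline.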

Measured: outcome

CN(C)CCC#N
not listed: [20]
inactive: all other assays above

CCCCOP(=O)(O)OCCCC
inactive: all assays above

c1ccc2c(c1)CCCC2
not listed: [20]
inactive: all other assays above

ClC1=C(Cl)[C@]2(Cl)[C@@H]3[C@@H](Cl)[C@H](Cl)C[C@@H]3[C@@]1(Cl)C2(Cl)Cl
not listed: [20]
inactive: all other assays above

CCOc1nc(F)cc2nc(S(=O)(=O)Nc3c(Cl)cccc3C(=O)OC)nn12
inactive: [20]

Cl/C=C\CCl
not listed: [20]
inactive: all other assays above
